This note sets out measurements from the supplement of paper PMC6555819.

One assay concerns PXR:RXRa (NR concentration 270 nM, RXRa partner concentration 90 nM). Kind of assay: PBM binding z-score (relative to random genomic background probes); higher = stronger binding; sequences stand for … in GC…GCGATTGACAGCGTAGAATGAAGG
An outline of the steps: (§1)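 Binding z-scores were set against random background probes. The data came from custom Agilent 4×180K protein-binding microarrays carrying double-stranded probes with 34-nt variable regions, incubated 1 h with ligand-free nuclear receptor dimers. Partner-specific antibodies detected binding, and scanned fluorescence was regression-normalized.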
As to CCAGACAGGAGAGAAGGTAACTCAGCCTCGATTA, the PBM binding z-score was -0.0804.

CGTCAAAGTTCAAGGTAACGTACCAGAAAGCAGC returned a PBM binding z-score of 4.28.

Consider TCTAGTTGGTCACGGAAGTCACACACGACGGGTA, for which the PBM binding z-score is 0.653.

Sequence ATATGTAGGTTATCGGTTCATTCAGTTTGCGCAT yielded a PBM binding z-score of 3.48.

Regarding CCTAGCAGGCCAATGTGGGTCACTCAAGGCTTGA, the PBM binding z-score was determined as 1.24.

In turn, TCATATAGGTAATACAGGTGAAAGTTGGCATCTA had a PBM binding z-score of 1.23.

On to GCTAGCATGCCATTTGGGTCACTCAATGACGGGC, for which the PBM binding z-score worked out at 0.247.

CGTCAAAGTTCAAGGTAACGTTACAGAAAGCAGC: the PBM binding z-score is 4.49.

CCTTACGGGTCAAGGTTATAGCACGGGTGGTACG yielded a PBM binding z-score of 3.2.

CGAACTAGGGCATCCAGGACAGTGAATACATTGA yielded a PBM binding z-score of -0.0736.

Consider TTATCAAGGTGAAGGTCGTTGATCCCTCTGTAGA, for which the PBM binding z-score worked out at 1.66.

The sequence CCAGACAGGTGAAATGTAACTCAGTCTGGTACGC displayed a PBM binding z-score of 0.0204.

In turn, GATTCAGGGTCAAGGCCAGAGTACGCGTATTGAT showed a PBM binding z-score of 4.81.

As to CGTCCAAGGTCAATGCTAGGTAAGTGAAAGCATT, the PBM binding z-score was determined as 3.28.

Sequence CTCGAAAGGTCGTGCTCAGGTGACTATACCAAAC showed a PBM binding z-score of 3.67.

With GCTGCTAGGTCCGGTTGGTCAGCTAACGGGTACG, the PBM binding z-score is -0.574.

Sequence TTACCAAGGTGAGCTGAGGTCGTTGACCCAACTC came in with a PBM binding z-score of 5.01.

On to TCTATTAGTTGACGGGCAACCGACGAGTCCGTTT, for which the PBM binding z-score amounted to 0.38.

In turn, TTACCAAGGTGAACGTCGTTGATCCCTCTGTAGA showed a PBM binding z-score of 0.627.

The sequence GCTATTAGTCGAAAGGGCAACCGAATGATTCTCG showed a PBM binding z-score of 0.446.

In turn, CCTAGCAGGCTAGGGTCACTCAAGCATTTCGCTT gave a PBM binding z-score of 3.3.

The sequence CGTCCAAGGTCAAAAGTCAGTGAAGAGATGACGG came in with a PBM binding z-score of 3.92.

On to ATCGAAAGATCGTGAGGTGAGTATACAGAAAGGC, for which the PBM binding z-score is -0.0729.

Turning to CCTCGGAGGACCACAGGAGGTCAGAGCTGCCAGA, the PBM binding z-score turned out to be 2.22.

In turn, TCGAGTAGGTTACCAATGGGGTATTCAGCTTTCT displayed a PBM binding z-score of 0.05.

AGAACGAGGGCACGCTGAGATGATAGCAGAGTAG displayed a PBM binding z-score of 0.342.

For the sequence ATCTCTAAGTAAAGTTCAGTGAAAGATCGATAGA, the PBM binding z-score was determined as 2.03.

With TCTTGTAGATCAAAAGAGGTTAAGAAAGTGCGCT, the PBM binding z-score was 2.86.

On to ATATGTAGGTTAAGGGTCATTCAGGTTGGTTCGC, for which the PBM binding z-score is 5.48.

In turn, CGAACTAGGTCACTGACAGGACAGTGAATAGTAA displayed a PBM binding z-score of 1.1.

Turning to CCTACTGGGCCATCACGTCATTGATATCAACGTT, the PBM binding z-score is -0.248.

On to ACCATTAGTTGAGACGAGGGCAACCGATAGGTTG, for which the PBM binding z-score worked out at 1.5.

In turn, TCGAGTAGGTTACCAATGGGGCATTCTGCTTTCT showed a PBM binding z-score of -0.0891.

The sequence CAAACTAGGTCAAGAGGTCAATGTCCGCTTCCCG gave a PBM binding z-score of 5.63.

Turning to TAGCCTAGGTCATTCATGGGCCAGTATAGAAAGC, the PBM binding z-score turned out to be 1.66.

GCTTACGGGTCAAAGGTAATAGCATGAATAGAAT: the PBM binding z-score was determined as 4.26.

TTACCAAGGTAAAGGTCGTTGATCCCTCTGTAGA: the PBM binding z-score is 2.59.

Consider TCTTGTAGATCAACAGGGGGTTAAGAAAGATCGA, for which the PBM binding z-score came to 2.5.

CAAACTAGGTCAAGGCCAAAGTCGGTTTGTGCCA showed a PBM binding z-score of 1.8.

In the case of CCAGACAGTTGAGAAGGTAACTCAGCCTCGATTA, the PBM binding z-score worked out at 0.00076.

The test system of another assay is PXR homodimer (NR concentration 270 nM). The assay is described as above. An outline of the steps:
as §1
In turn, CCAGACAGGAGAGAAGGTAACTCAGCCTCGATTA yielded a PBM binding z-score of 0.0829.

Turning to CGTCAAAGTTCAAGGTAACGTACCAGAAAGCAGC, the PBM binding z-score stood at 3.52.

The sequence TCTAGTTGGTCACGGAAGTCACACACGACGGGTA showed a PBM binding z-score of 0.0861.

Regarding ATATGTAGGTTATCGGTTCATTCAGTTTGCGCAT, the PBM binding z-score came out at 11.4.

With CCTAGCAGGCCAATGTGGGTCACTCAAGGCTTGA, the PBM binding z-score was -0.313.

Turning to TCATATAGGTAATACAGGTGAAAGTTGGCATCTA, the PBM binding z-score was 0.642.

GCTAGCATGCCATTTGGGTCACTCAATGACGGGC yielded a PBM binding z-score of -0.745.

As to CGTCAAAGTTCAAGGTAACGTTACAGAAAGCAGC, the PBM binding z-score came to 3.12.

For the sequence CCTTACGGGTCAAGGTTATAGCACGGGTGGTACG, the PBM binding z-score was 0.367.

Sequence CGAACTAGGGCATCCAGGACAGTGAATACATTGA registered a PBM binding z-score of 0.524.

Sequence TTATCAAGGTGAAGGTCGTTGATCCCTCTGTAGA returned a PBM binding z-score of 0.515.

With CCAGACAGGTGAAATGTAACTCAGTCTGGTACGC, the PBM binding z-score is -0.634.

Turning to GATTCAGGGTCAAGGCCAGAGTACGCGTATTGAT, the PBM binding z-score worked out at 0.452.

As for CGTCCAAGGTCAATGCTAGGTAAGTGAAAGCATT, the PBM binding z-score is 0.34.

On to CTCGAAAGGTCGTGCTCAGGTGACTATACCAAAC, for which the PBM binding z-score was 0.399.

The sequence GCTGCTAGGTCCGGTTGGTCAGCTAACGGGTACG gave a PBM binding z-score of -0.913.

The sequence TTACCAAGGTGAGCTGAGGTCGTTGACCCAACTC registered a PBM binding z-score of 0.193.

As to TCTATTAGTTGACGGGCAACCGACGAGTCCGTTT, the PBM binding z-score is 0.151.

The sequence TTACCAAGGTGAACGTCGTTGATCCCTCTGTAGA yielded a PBM binding z-score of -0.305.

On to GCTATTAGTCGAAAGGGCAACCGAATGATTCTCG, for which the PBM binding z-score was -0.0421.

Take CCTAGCAGGCTAGGGTCACTCAAGCATTTCGCTT: the PBM binding z-score is -0.41.

CGTCCAAGGTCAAAAGTCAGTGAAGAGATGACGG showed a PBM binding z-score of 0.638.

For the sequence ATCGAAAGATCGTGAGGTGAGTATACAGAAAGGC, the PBM binding z-score is -0.403.

Turning to CCTCGGAGGACCACAGGAGGTCAGAGCTGCCAGA, the PBM binding z-score was determined as 0.21.

Take TCGAGTAGGTTACCAATGGGGTATTCAGCTTTCT: the PBM binding z-score was -0.757.

As for AGAACGAGGGCACGCTGAGATGATAGCAGAGTAG, the PBM binding z-score is -0.229.

The sequence ATCTCTAAGTAAAGTTCAGTGAAAGATCGATAGA returned a PBM binding z-score of 1.8.

TCTTGTAGATCAAAAGAGGTTAAGAAAGTGCGCT gave a PBM binding z-score of 0.102.

Sequence ATATGTAGGTTAAGGGTCATTCAGGTTGGTTCGC came in with a PBM binding z-score of 2.98.

In turn, CGAACTAGGTCACTGACAGGACAGTGAATAGTAA had a PBM binding z-score of -0.168.

The sequence CCTACTGGGCCATCACGTCATTGATATCAACGTT returned a PBM binding z-score of 0.0325.

Take ACCATTAGTTGAGACGAGGGCAACCGATAGGTTG: the PBM binding z-score is 0.41.

Sequence TCGAGTAGGTTACCAATGGGGCATTCTGCTTTCT showed a PBM binding z-score of -0.788.

Sequence CAAACTAGGTCAAGAGGTCAATGTCCGCTTCCCG had a PBM binding z-score of 1.52.

The sequence TAGCCTAGGTCATTCATGGGCCAGTATAGAAAGC displayed a PBM binding z-score of -0.168.

The sequence GCTTACGGGTCAAAGGTAATAGCATGAATAGAAT registered a PBM binding z-score of -0.182.

Take TTACCAAGGTAAAGGTCGTTGATCCCTCTGTAGA: the PBM binding z-score was 0.148.

Sequence TCTTGTAGATCAACAGGGGGTTAAGAAAGATCGA registered a PBM binding z-score of 0.467.

For the sequence CAAACTAGGTCAAGGCCAAAGTCGGTTTGTGCCA, the PBM binding z-score was -0.0922.

With CCAGACAGTTGAGAAGGTAACTCAGCCTCGATTA, the PBM binding z-score is 0.294.
